Measurements from PubChem BioAssay (Tox21).
Results filed as inconclusive are left out. Entries that show only a call come without a potency. Activity calls are given as the source filed them. Calls come from the whole dose curve; as a rule, active = well fitted cell-killing curve with a large enough effect in the repeat runs; inconclusive = weak or mixed curves; inactive = flat fitted curve, though single readings scatter.

Experiment: qHTS assay to identify small molecule antagonists of the estrogen related receptor (ERR) signaling pathway from Tox21 library - cell viability counter screen (AID 1224834); note: nearly all actives have a fitted effect of over 30% in size
Details: ERR reporter cells viability, CellTiter-Fluor, 17.5 h; series mostly up to 92.4 µM
Text: National Center for Advancing Translational Sciences [NCATS]
NIH Chemical Genomics Center [NCGC]
U.S. Environmental Protection Agency [EPA]
National Institutes of Environmental Health Sciences [NIEHS]
National Toxicology Program [NTP]
U.S. Food and Drug Administration [FDA]
Estrogen related receptors (ERRs), the first orphan nuclear receptors discovered, play an important role in the control of cellular energy metabolism. ERRs are required for high-energy production in response to the environmental challenges. ERR-alpha was also identified as an adverse marker for breast cancer progression; ERR-alpha-positive tumors have a poor prognosis. To screen and to identify environmental compounds that perturb the ERR signaling pathways could provide valuable information for potential therapeutic or preventive measures in the treatment of metabolic disease. To differentiate true ERR antagonists or agonist from cytotoxic substances, the assay is multiplexed with cell viability assay.
Tox21 Assay Protocol Summary:
The ERR cells were dispensed at 2,000 cells/5 ul/well in 1536-well white plates using a Multidrop dispenser. After the assay plates were incubated at a 37 C/5% CO2 incubator for 6 hours, 23 nL of compounds dissolved in DMSO, positive and negative controls or DMSO only was transferred to the assay plate by a pin tool. The plates were incubated at 37 C for 17.5 hours. 1 ul/well of CellTiter-Fluor reagent was added into the assay plates using a Flying Reagent Dispenser. After 30-minute incubation at 37 C/5% CO2, the fluorescence intensity in the plates was measured using a ViewLux plate reader.
Potency is the fitted concentration of half-maximal effect.

Row | SMILES | viability change, negative = cytotoxic | Potency
1 | CCCCCCCCCCCCS(=O)(=O)Cl | -1.38% [at 19 µM] (inactive) | 
2 | CCCC(C)C=O (stereo not given) |  | inactive
3 | CCSCC |  | inactive
4 | CCOC(=O)[C@H](O)[C@@H](O)C(=O)OCC |  | inactive
5 | CCOC(=O)[C@H](C)O |  | inactive
6 | CCCCCCCCCCCCCCCCCCNC(=O)OC1CCN(C(=O)OC[C@H](COC(=O)N(Cc2cccc[n+]2CC)C(=O)c2ccccc2OC)OC)CC1 |  | 26.6 µM (active)
7 | Cc1cc(Br)ccc1NC(=O)CCl |  | 19.3 µM (active)
8 | Cc1cc(F)ccc1-c1cc(N2CC[C@@H](O)[C@H]2CO)ncc1N(C)C(=O)C(C)(C)c1cc(C(F)(F)F)cc(C(F)(F)F)c1 |  | 42.6 µM (active)
9 | c1ccc(-c2ccc(C(c3ccccc3)n3ccnc3)cc2)cc1 (stereo not given) |  | 33.5 µM (active)
10 | CC(C)C(=O)C(C)C |  | inactive
11 | Cc1ccc2n[nH]nc2c1 |  | inactive
12 | CN1CCN(c2ccccc2/C=C2\SCCN(c3ccc(Cl)c(Cl)c3)C2=O)CC1 |  | 54.5 µM (active)
13 | C/C=C/C(=O)C1=C(C)C=CCC1(C)C |  | inactive
14 | CCCCCN=C(N)N/N=C/c1c[nH]c2ccc(OC)cc12 |  | 26.6 µM (active)
15 | Oc1ccc(Cl)cc1C1CCCC1 |  | inactive
16 | Clc1ccc2c(Cl)ccnc2c1 |  | inactive
17 | O=C1OCc2ccccc21 |  | inactive
18 | O=C1CCCCCCCCCCCCCC1 |  | inactive
19 | CC(C)(C)C1=CC(=O)C(C(C)(C)C)=CC1=O |  | inactive
20 | Nc1c(Br)cc([N+](=O)[O-])cc1Br |  | inactive

Row | SMILES | viability change, negative = cytotoxic | Potency
21 | c1ccc(-c2ccccc2-c2ccccc2)cc1 |  | inactive
22 | CCCCCCCCSCc1cc(C)c(O)c(CSCCCCCCCC)c1 |  | inactive
23 | O=C(O)CN(CCCN(CC(=O)O)CC(=O)O)CC(=O)O | 11.6% [at 19 µM] (inactive) | 
24 | COc1ccc(OC)c(N=Nc2c(O)ccc3ccccc23)c1 |  | 24.3 µM (active)
25 | CC1=C(/C=C/C(C)=C/C=C/C(C)=C\C(=O)O)C(C)(C)CCC1 |  | inactive
26 | Brc1cc(Br)cc(Br)c1 |  | inactive
27 | O=C1c2ccccc2C(=O)c2c(Cl)cccc21 |  | inactive
28 | O=C1CCC(=O)N1 |  | inactive
29 | CSc1nnc(C(C)(C)C)c(=O)[nH]1 |  | inactive
30 | CN1CCN(CCCN2c3ccccc3Sc3ccc(C(F)(F)F)cc32)CC1 |  | 29.8 µM (active)
31 | [Cl][Eu]([Cl])[Cl] |  | inactive
32 | C[C@H]1O[C@@H](O[C@H]2CC[C@@]3(C)[C@H](CC[C@@H]4[C@@H]3C[C@@H](O)[C@]3(C)[C@@H](C5=CC(=O)OC5)CC[C@]43O)C2)C[C@H](O)[C@@H]1O[C@H]1C[C@H](O)[C@H](O[C@H]2C[C@H](O)[C@H](O[C@@H]3O[C@H](CO)[C@@H](O)[C@H](O)[C@H]3O)[C@@H](C)O2)[C@@H](C)O1 |  | 0.168 µM (active)
33 | Cc1c[nH]c(=O)[nH]c1=O |  | inactive
34 | CC/C=C(\C)C=O |  | inactive
35 | CCc1c(C)cc(N)c(CC)c1N |  | inactive
36 | C=COCCCC |  | inactive
37 | Cc1cccc2c1ccc1ccccc12 |  | inactive
38 | Oc1ccc(C2(c3ccc(O)c(C4CCCCC4)c3)CCCCC2)cc1C1CCCCC1 |  | 61.1 µM (active)
39 | CCN(CC)c1ccc(C=O)cc1 |  | inactive
40 | CCCCCCCCCCCCCCCCC(C(=O)O)C(O)(CC(=O)O)C(=O)O (stereo not given) |  | inactive
